In all, about 96,000 compounds went through this assay and about 100 (0.1%) were called active. The entries come from a sample that favours actives as a whole. Entries with a potency or affinity are not part of this list. Unmarked numbers belong to inactive results.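 The calls were made as follows: active = displacement above 50% at 20 µM plus a fluorescence interference ratio under 1.5; inactive = the rest.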
Biological target: Bcl-2-like protein 10 (Homo sapiens) (UniProt Q9HD36)
Assay: Bcl-B/TR3 peptide binding disruption – biochemical, fluorescence polarization, FITC-TR3 peptide, selectivity assay for Bfl-1 inhibitor project, primary screen (AID 748);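 also: plate controls were wells without compound for no effect and wells lacking Bcl-B protein for full effect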
Conditions: FP displacement of FITC-TR3 peptide from Bcl-B; at 20 µM; active compounds read high

| Compound | displacement |
| --- | --- |
| COc1ccccc1-c1nnc(NC(=O)C(C)SC2=NCCS2)s1 (stereo unspecified) | -10.4% |
| Clc1ccc2nc(CN3CCCCC3)cn2c1 | 10.1% |
| O=C(Nc1cccnc1)c1c(F)cccc1F | 7.8% |
| CCc1nnc(NC(=O)c2cnccn2)s1 | -1% |
| Cc1sc2nc(SCc3nc4ccccc4[nH]3)n(Cc3ccco3)c(=O)c2c1C | -8.7% |
| COCCn1c(SCC(=O)Nc2ccc(Cl)cn2)nc2ccccc21 | -17% |
| Cc1csc(NC(=O)CSc2nnc(Cn3c(=O)sc4ccccc43)n2-c2ccccc2)n1 | -8.5% |
| COc1ccc(C(=O)c2coc3ccc(O)c(CN4CCCCC4)c23)cc1 | -2.5% |
| O=c1c2cc(N3CCOCC3)ccc2[nH]c(=S)n1CCCN1CCCC1 | 13.1% |
| CCn1c(SCC(=O)c2ccc(O)c(O)c2)nnc1-c1ccccc1 | 15.8% |
| Cc1cc(NC(=O)COC(=O)[C@H](C)NC(=O)c2ccccc2)no1 | 11.4% |
| COC(=O)CSc1nc2sc3c(c2c(=O)n1-c1ccccc1)CCN(C)C3 | 4.6% |
| CCOC(=O)C(Cc1ccccc1)NC(=O)Cn1nnc(-c2ccc(SC)cc2)n1 (stereo unspecified) | -16.2% |
| O=C(Nc1ccc(F)cc1F)c1noc2c1CCC2 | 46.1% |
| CCc1cc(C(=O)Cc2cnn(-c3ccccc3)c2)c(O)cc1O | -5.9% |
| O=C(C[n+]1ccc(C(=O)N/N=C/c2ccc(OCc3ccccc3)cc2)cc1)c1ccccc1 | 46.7% |
| c1coc(-c2nc(-c3ccco3)c(-c3ccco3)nc2-c2ccco2)c1 | 43.1% |
| O=S(=O)(c1ccccc1)N1CCSC1c1ccco1 (stereo unspecified) | -4.6% |
| CCN(CC)c1ccc(C(=O)OCc2cc(=O)oc3cc(O)ccc23)cc1 | 0% |
| CC(C)(C)c1nnc2sc(SCCN3C(=O)c4ccccc4C3=O)nn2c1=O | 2.7% |
| Cc1cc(C)nc(Nc2ccc(C(=O)O)cc2)n1 | 1.7% |
| NC(=O)C1c2ccccc2CSc2ccccc21 (stereo unspecified) | -22.4% |
| CCc1ccc(NC(=O)c2noc3c2CCCCC3)cc1 | -3% |
| Cc1cc(C)c2c(=O)c3c(oc2c1)C(=O)N(CCO)C3c1cccc(O)c1 (stereo unspecified) | 3.4% |

| Compound | displacement |
| --- | --- |
| CSc1nc(C)cc(NC(N)=O)n1 | -7.4% |
| O=C(OCC(=O)N1CCN(C(=O)c2ccco2)CC1)c1cc(-c2ccc(F)cc2)nc2ccccc12 | 8.8% |
| O=C(O)c1cc(-c2ccco2)nc2ccccc12 | 18.6% |
| C=CCn1c(SCC(=O)NC2CCCC2)nc2scc(-c3ccco3)c2c1=O | 29.6% |
| COc1cccc(OCC(=O)NC2CCCCC2)c1 | -1.4% |
| O=C(N/N=C/c1cccc(F)c1)c1cc(-c2ccco2)nc2ccccc12 | 39.5% |
| COC(=O)Nc1c(C)nn(Cc2ccccc2C)c1C | -0.7% |
| CCOC(=O)c1[nH]c2cc3c(cc2c1NC(=O)CN1CCCCC1C)OCO3 (stereo unspecified) | 9.5% |
| CCOc1cc(N2CCOCC2)c(OCC)cc1NC(=O)c1cc(-c2ccco2)nc2ccccc12 | 25.3% |
| Clc1ccc(CN2CCCCCCC2)cc1Cl | -0.5% |
| O=C(Nc1ccc(N2CCOCC2)cc1)Nc1ccc(Cl)c(Cl)c1 | -11.1% |
| Cc1ccc(C=C2C(=O)c3ccccc3C2=O)s1 | 4.7% |
| COc1ccc(-c2noc(CSc3nnc(Cc4ccccc4)n3-c3cccc(C)c3)n2)cc1OC | -7.5% |
| Cc1c(N2C(=O)c3cccc4cccc(c34)C2=O)c(=O)n(-c2ccccc2)n1C | -13.8% |
| CCC(=O)Nc1cccc(Br)c1 | -1.7% |
| CCCOC(=O)Cc1n[nH]c(=O)[nH]c1=O | -2.4% |
| COC(=O)[C@H](Cc1ccccc1)NC(=O)NCc1ccc(S(N)(=O)=O)cc1 | 3% |
| CCCC(=O)N1CCc2cc(-c3nc(N)sc3C)ccc21 | 0.7% |
| CCCNC(=O)c1c(N)n(-c2ccc3c(c2)OCO3)c2nc3ccccc3nc12 | 8.6% |
| Cc1ccc(SCC(=O)Nc2ccc(-c3nnc(-c4ccco4)o3)cc2)cc1 | -9.5% |
| Cc1c(N2C(=O)c3ccc4c5c(ccc(c35)C2=O)CC4)c(=O)n(-c2ccccc2)n1C | 112% (active) |
| CCN(CC)CCC(=O)NC(C)(C)Cc1ccc(O)cc1 | -7.8% |
| O=c1[nH][nH]c2nc(C(F)(F)F)cc(C(F)(F)F)c12 | -9.8% |
| CCn1c(SCC(=O)N2CCOCC2)nc2sc3c(c2c1=O)CCCC3 | 4% |

| Compound | displacement |
| --- | --- |
| O=C1NCCCc2nc(Oc3ccccc3)sc21 | 1.4% |
| Cc1ccc(NC(=O)CCn2nc(C)cc2C)c(C)c1 | -5% |
| Cc1ccc(S(=O)(=O)N2CCN(C3CCN(Cc4ccccc4)CC3)CC2)cc1 | 6.6% |
| Cc1nn(C)cc1CNC(=O)c1cccc(Cl)c1 | 3.4% |
| CCOC(=O)c1nc2sc3c(c2c(=O)[nH]1)CCCC3 | -2.6% |
| CCOC(=O)c1cccc(NC(=O)CSc2nc(N)cc(N)n2)c1 | -1.6% |
| COc1ccc(C(=O)CCC(=O)N2CCN(c3ccc(N4CCOCC4)nn3)CC2)cc1 | 4.3% |
| Cc1ccc(CSCCNC(=O)c2ccc(N(C)S(=O)(=O)c3ccccc3)cc2)cc1 | 0% |
| CCOC(=O)C1CCN(C(=O)Nc2ccc3nc(-c4ccco4)c(-c4ccco4)nc3c2)CC1 | 95.6% |
| COc1ccc(C2C(=O)N(C3CCCCC3)CC(=O)N2Cc2ccco2)cc1 (stereo unspecified) | -8.2% |
| CC(=O)c1ccc(N2CCN(c3ncc(C(F)(F)F)cc3Cl)CC2)cc1 | -8.1% |
| CC(C)C1Nc2ccc(S(N)(=O)=O)cc2C2C=CCC21 (stereo unspecified) | 25.6% |
| COC(=O)c1cn(NC(=O)c2cccc(OC)c2)c(=O)c2ccccc12 | 10.2% |
| COc1ccccc1N1CCN(C(=O)c2ccc(Br)s2)CC1 | -4.4% |
| O=C(Nc1ccc(N2CCOCC2)cc1)c1ccc2nc(-c3ccco3)c(-c3ccco3)nc2c1 | 0% |
| CCC1CCCCN1C(=O)COC(=O)c1n[nH]c2ccccc12 (stereo unspecified) | -6% |
| Cc1cccc(C)c1NC(=O)CSc1nnc(-c2ccco2)c(-c2ccco2)n1 | -4.1% |
| Cc1nnc2n(Cc3ccccc3)c(=O)c3c4c(sc3n12)COC(C)(C)C4 | 4.4% |
| CCSc1nc(O)c(Cc2ccccc2)c(=O)[nH]1 | 10.2% |
| Cc1ccc(-n2c(SCC(=O)N3CCCC3)nc3c(c2=O)SCC3)cc1 | 1% |
| CC1CCN(C(=O)c2ccc3c(c2NCCO)C(=O)c2ccccc2C3=O)CC1 | 27.9% |
| Cc1ccc2cc(C3C(C#N)=C(N)Oc4c3ccc3cccnc43)c(=O)[nH]c2c1 (stereo unspecified) | 5.4% |
| O=C(NCCN1CCCCCC1)c1ccc(CS(=O)(=O)c2ccc(Br)cc2)o1 | 4.3% |
| CS(=O)(=O)N(CCc1ccccc1)CC(=O)N1CCCCC1 | 0.5% |

| Compound | displacement |
| --- | --- |
| CCOc1ccccc1N(CC(=O)NC(C)(C)C)C(=O)Cn1nnc(-c2ccc(C)o2)n1 | -3.4% |
| COc1ccc(C2=Nn3c(nnc3-c3ccco3)SC2)cc1OC | 5.3% |
| O=C(O)C1Nc2c(C(=O)N3CCOCC3)cccc2C2C=CCC12 (stereo unspecified) | 28.7% |
| Cc1cc(=O)n2c3c(cccc13)CCC2 | -9.7% |
| CCOC(=O)C1=C(O)/C(=C/N(C)C)N=C1C | -3.9% |
| CCCCC(=O)Nc1cccc(NC(=O)CC)c1 | -6.1% |
| CC(=O)N1N=C(c2ccc3nccnc3c2)CC1c1ccccc1 (stereo unspecified) | 6% |
| CCCn1c(C)cc(-c2csc(N)n2)c1C | 10.4% |
| Cc1cccc(C(=O)NNC2=C(C(=O)C(F)(F)F)CCC2)c1O | 10.3% |
| O=C(Nc1cccc(C(F)(F)F)c1)c1ccc2nc(-c3ccco3)c(-c3ccco3)nc2c1 | 19.6% |
| COc1cccc(NC(=O)C(NC2CCCC2)c2ccccc2)c1 (stereo unspecified) | 2.1% |
| Cc1ccc2c(c1)c1c3n2CCN(C(=O)CN2CCN(C)CC2)C3CCC1 (stereo unspecified) | 15.1% |
| CCCn1c(CN2CCN(C(=O)c3ccco3)CC2)nc2c1c(=O)n(C)c(=O)n2C | -3.6% |
| CCCOc1cc(C)nc(-c2ccccc2O)n1 | -2.4% |
| COc1ccccc1-c1nnc2sc(COc3ccccc3)nn12 | 0.4% |
| CCSc1nnc(NC(=O)c2ccccn2)s1 | 2.1% |
| O=C1c2ccccc2C(=O)C12Cc1ccccc1N1CCN(c3ccccc3)CC12 (stereo unspecified) | -0.1% |
| Cn1c(=O)[nH]c(=O)c2c1nc(Br)n2Cc1ccccc1Cl | -0.4% |
| O=C(Nc1ccc2c(c1)OCO2)c1cnn2c(C(F)(F)F)cc(-c3ccco3)nc12 | 10.1% |
| COc1ccc(C2=Nn3c(nnc3-c3ccco3)SC2)cc1 | 0.6% |
| COc1ccc(CNC(=O)c2noc3c2CCCC3)cc1 | -8.9% |
| Oc1ccc(-c2cn3c(n2)SCC3)cc1 | -4.3% |
| Cc1cccc(OCCCC(=O)Nc2ccc(N3CCCCC3)cc2)c1C | -5.7% |
| C=CCn1c(SCc2cc(=O)n3ccsc3n2)nc2scc(C3CC3)c2c1=O | -10.9% |

From PubChem BioAssay AID748 (Sanford-Burnham Center for Chemical Genomics, 2007)
